Compound activity from PubChem.
Hits are enriched below; roughly 19% of the tested compounds scored in any of these assays.
TDP1 cell CPT – DT40-hTDP1 cell growth loss with CPT | chicken DT40 Tdp1-/-;hTDP1 cells + 20 nM CPT, ATP luminescence, 48 h | Potency, µM (highest dose often 46.2 µM), usual class: inhibitors | hit rate 12% among 420,000; also: nearly all actives have a fitted effect of over 55% in size
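Cell growth measured by CellTiter-Glo luminescence after a minimum 48 h, 37 C compound exposure with 20 nM CPT in Tdp1-knockout DT40 cells stably expressing hTDP1, seeded 400/well; qHTS titration format.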
HT1080NT lethal – kills 2HG-producing HT-1080-NT fibrosarcoma cells; HT-1080-NT fibrosarcoma viability, CellTiter-Glo ATP luminescence, 48 h; Potency, µM (highest dose often 46.1 µM), hits mostly cytotoxic; hit rate 1.6% among 360,000;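 also: NT is the 2HG producing partner of a matched IDH1 knockdown line; nearly all actives have a fitted effect of over 55% in size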
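Viability of the 2HG-overproducing fibrosarcoma line after 48 hours of compound exposure at 37 degrees C was determined by luminescence with CellTiter-Glo, and concentration-effect curves were then fitted and categorized.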
DT40 TDP1 no CPT – qHTS for Inhibitors of human tyrosyl-DNA phosphodiesterase 1 (TDP1): qHTS in cells in absence of CPT | DT40 Tdp1-/- hTDP1 cells, no CPT, ATP luminescence, 48 h | Potency, µM (doses to about 46.2 µM), actives largely listed as inhibitors | hit rate 15% among 420,000 | AID 686978, 2013; also: nearly all actives have a fitted effect of over 55% in size
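Growth of hTDP1-complemented DT40 Tdp1-knockout cells is measured by ATP luminescence after at least 48 hr compound exposure at 37 °C, with DMSO substituting for the 20 nM CPT used in the parallel screen.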
uPA surface inh – blocks generation of uPA at the cell surface; cell surface uPA generation assay, qHTS; Potency, µM (titrated, usually from 38.3 µM), usual class: inhibitors; hit rate 0.31% among 330,000; AID 540303; active = well fitted inhibition curve with a large enough effect; inconclusive = small, poorly fitted or top-dose-only effect; inactive = no such curve, though single readings can be large or run the other way; tested in mouse RAW 264.7 cells; also: nearly all actives have a fitted effect of over 55% in size
HT1080 IDH1KD tx – kills HT-1080 cells with IDH1 knockdown. HT-1080 IDH1 knockdown viability, ATP luminescence, 48 h. Potency, µM (highest dose often 46.1 µM), usual class: cytotoxic. hit rate 2% among 360,000. AID 686971
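Assay cells: HT-1080 with IDH1 knockdown, 750 per well, RPMI/5% FBS. Exposure: 48 h at 37 °C following 2 h pre-incubation. Read: CellTiter-Glo luminescence; fitted concentration-response, curve class assigned.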
IL-1B inflam inh – inhibitors of inflammasome signaling (IL-1 beta secretion) | THP-1 LPS/ATP IL-1B secretion, AlphaLISA, 16 h; active compounds read low | activity change, % at 57.5 µM | hit rate 4.7% among 360,000 | AID 743279; in the data active = activity change below about -50%; inconclusive = mostly about -30% to -49%
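Secreted IL-1B measured by AlphaLISA bead assay after 16 h compound exposure of THP-1 cells; compounds (final up to 57.5 uM) added 1 h before LPS (250 ng/mL) and ATP (1.25 mM) stimulation; lower signal means less secretion.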
Large screens that a line does not name were inactive. Unless noted, calls follow the shape of the dose curve; as a rule, active = well fitted curve in the direction sought with a large enough effect; inconclusive = small, poorly fitted or top-dose-only effect, or another doubt; inactive = no such curve, though single readings can be large; an effect the other way counts as inactive or inconclusive.

Cc1cccc(N2CCN(C(=O)Cc3ccccc3[N+](=O)[O-])CC2)c1C	DT40 TDP1 no CPT 21µM
C=C1CCC[C@]2(C)C[C@H]3OC(=O)C(CNCCN(C)C)[C@H]3CC12 (stereo not given in full)	TDP1 cell CPT inconclusive, HT1080NT lethal inconclusive, DT40 TDP1 no CPT inconclusive, uPA surface inh inconclusive, HT1080 IDH1KD tx inconclusive
CC1=C(C(=O)N(C(C)C)C(C)C)CC(CC(=O)NCc2cccc3ccccc23)C(=O)N1Cc1ccc(F)cc1 (stereo not given)	TDP1 cell CPT inconclusive, HT1080NT lethal inconclusive, DT40 TDP1 no CPT inconclusive, HT1080 IDH1KD tx inconclusive, IL-1B inflam inh -68 (no result: uPA surface inh)
Cc1nc2cc(-c3ccccc3)nn2c(C)c1CCC(=O)N1CCN(c2ccccc2)CC1	DT40 TDP1 no CPT inconclusive
O=C(NNC(=O)c1cc(OCC(F)(F)F)ccc1OCC(F)(F)F)c1ccc(Cl)c(Cl)c1	TDP1 cell CPT 23µM, DT40 TDP1 no CPT inconclusive
COc1cccc(NC(=O)N(C)C[C@H]2Oc3cc(Br)ccc3S(=O)(=O)N([C@H](C)CO)C[C@H]2C)c1	TDP1 cell CPT inconclusive, DT40 TDP1 no CPT inconclusive (no result: uPA surface inh)
Cc1ccc2c(cnn2C(=O)CCC(=O)NC2CCCCC2)c1	none
Cc1cccc(NC(=O)CCNS(=O)(=O)c2cc(Br)cnc2N)c1C	none
Cc1cccc(NC(=O)CSc2nncn2N)c1C	none (no result: uPA surface inh)
Cc1nn(-c2ccc(Cl)cc2)c(Cl)c1/C=N/NC(=O)c1ccc(NS(=O)(=O)c2cccs2)cc1	TDP1 cell CPT 18.4µM, HT1080NT lethal inconclusive, DT40 TDP1 no CPT 18.4µM, HT1080 IDH1KD tx inconclusive, IL-1B inflam inh inconclusive
CC(C)CN1CCc2nc(N3CCN(C)CC3)ncc2C1	none (no result: HT1080NT lethal, uPA surface inh, HT1080 IDH1KD tx, IL-1B inflam inh)
COC(=O)C1CCN(Cc2c(C(=O)N3C[C@@H](C)O[C@@H](C)C3)nc3ccc(Cl)cn23)CC1	none
C=CC[C@H]1CC(C)=C[C@H](CC=C)N1C(=O)c1cc(COc2ccccc2SC)on1	TDP1 cell CPT inconclusive, DT40 TDP1 no CPT 15µM
O=C(CN1C(=O)NC2(CCCCC2)C1=O)NCC(=O)Nc1ccc(F)c(F)c1	none
Brc1ccc2nc(-c3ccccc3)c(Cc3ccsc3)n2c1	TDP1 cell CPT 25.9µM, DT40 TDP1 no CPT 23.1µM (no result: uPA surface inh)
COc1ccc(C(CCNCc2ccc(N(C)C)cc2)c2ccccc2)cc1 (stereo not given)	TDP1 cell CPT 20.6µM, HT1080NT lethal 18.4µM, DT40 TDP1 no CPT 20.6µM, HT1080 IDH1KD tx inconclusive, IL-1B inflam inh -101.1
CS/C(N)=N/N=C/c1ccc2c(c1)OCO2	none
C[C@@H]1CN([C@H](C)CO)C(=O)CCCn2cc(nn2)CO[C@H]1CN(C)S(=O)(=O)c1ccc(-c2ccccc2)cc1	DT40 TDP1 no CPT inconclusive (no result: uPA surface inh)
CCc1nc2ccc(C(=O)NCc3ccc(OC)cc3)cn2c1N(CC)CCOC	TDP1 cell CPT 15µM, DT40 TDP1 no CPT inconclusive (no result: uPA surface inh)
COc1ccc(CN2CC(C(=O)NCCCN3CCCC(C)C3)CC2=O)cc1 (stereo not given)	none
CC(C)c1cc(C(=O)N2CCN(C(c3ccccc3)c3ccccc3)CC2)no1	TDP1 cell CPT inconclusive, DT40 TDP1 no CPT inconclusive
CC(C)(C)c1cc(NCCCn2ccnc2)n2ncc(-c3ccccc3)c2n1	HT1080NT lethal 18µM, DT40 TDP1 no CPT inconclusive, HT1080 IDH1KD tx 16µM, IL-1B inflam inh -97
CC1(C)CSC(=NCc2ccccc2)N1C(=O)c1cccc([N+](=O)[O-])c1	none
Cc1ccc(S(=O)(=O)N2CCOCC2)cc1C(=O)NNC(=O)c1ccoc1C	none
Cc1sc(NC(=O)CN(C(=O)c2ccccc2F)C2CCCC2)c(C(N)=O)c1C	TDP1 cell CPT inconclusive, DT40 TDP1 no CPT 16µM
S=c1ncc2[nH]c(=S)[nH]c2[nH]1	DT40 TDP1 no CPT inconclusive
C=CCn1c(=N)n(CC(=O)c2cccc([N+](=O)[O-])c2)c2ccccc21	TDP1 cell CPT inconclusive, DT40 TDP1 no CPT inconclusive
Cc1cc2cc(C)c3nnc(SCC(=O)Nc4ccc(S(=O)(=O)N5CCCCC5)cc4)n3c2cc1C	TDP1 cell CPT inconclusive
CC(Sc1ncnc2sc(-c3ccccc3)cc12)C(=O)N1CCNC1=O (stereo not given)	TDP1 cell CPT 18.4µM, DT40 TDP1 no CPT inconclusive
CC(C)(C)c1nc(N2CCN(C(=O)c3ccco3)CC2)c2nnn(Cc3ccccc3)c2n1	TDP1 cell CPT inconclusive, HT1080NT lethal inconclusive, DT40 TDP1 no CPT 20.6µM, HT1080 IDH1KD tx inconclusive, IL-1B inflam inh -51.8
